High-throughput results (PubChem)
In the library only some 7.2% were active in any assay of this set; here they are far more common.
HEK293 viab = reduces viability of HEK-293 SNCA reporter cells. HEK-293-SNCA-luc viability, GF-AFC fluorescence, 24 h. Potency, µM (top dose mostly 57.1 µM), for the others: at the top dose activity change, negative = cytotoxicity, hits mostly cytotoxic. hit rate 0.12% among 150,000;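 also: 0% = DMSO-treated cells and -100% = medium-only wells without cells; nearly all actives have a fitted effect of over 30% in size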
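Cytotoxicity counterscreen: after 24 h compound treatment of genome-edited SNCA-luciferase HEK-293 cells, live-cell protease substrate GF-AFC read by fluorescence after 30 min; activity scaled between DMSO (0%) and medium-only (-100%), curves Hill-fitted.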
FLuc inh = blocks purified firefly luciferase enzyme activity; purified P. pyralis luciferase, luminescence, biochemical; P08659; hit rate 2.5% among 76,000; Potency, µM (doses to about 115 µM), usual class: inhibitors; also: nearly all actives have a fitted effect of over 65% in size
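Biochemical qHTS: compound (6-point titration) added to 10uM D-luciferin plus 10uM ATP in Tris acetate pH 7.5 buffer with Mg, Tween-20 and BSA, then purified enzyme at 10nM; light output imaged.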
NIH3T3 tox = kills NIH 3T3 cells; AID 1345082; Potency, µM (titrated, usually from 96.7 µM), inactives show top-dose activity change, negative = cytotoxicity, usual class: inhibitors; hit rate 4.3% among 94,000; NIH 3T3 viability, CellTiter-Glo ATP luminescence, 48-72 h; also: nearly all actives have a fitted effect of over 55% in size
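Cytotoxicity is measured as loss of cellular ATP: NIH 3T3 cells (400/well) are exposed to compound for 48 or 72 hr at 37 °C, then CellTiter-Glo luminescence is imaged after 10 min at room temperature.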
HEK cytotox = kills HEK 293 cells | HEK 293 viability, ATP luminescence (CellTiter-Glo), 48-72 h | Potency, µM (doses to about 115 µM), inactives show top-dose activity change, negative = cytotoxicity, hits mostly inhibitors | hit rate 6.6% among 94,000 | AID 1345083; also: nearly all actives have a fitted effect of over 60% in size
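ATP-coupled CellTiter-Glo luminescence served as viability read-out, recorded 10 min after reagent addition at room temperature. HEK 293 cells, 250 cells/well, had been incubated with pintool-transferred compound for 48 or 72 hr at 37 degree Celsius.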
NPR1 antag = human Npr1 receptor antagonism | P16066 | HEK293 hNpr1 GloSensor cGMP, ANP-stimulated luminescence | Potency, µM (titrated, usually from 46.3 µM), inactives show top-dose activity change, negative = inhibition, actives largely listed as inhibitors | hit rate 1.6% among 76,000 | AID 1347048; calls by dose curve; also: nearly all actives have a fitted effect of over 60% in size
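Compound pre-incubated 30 min at room temperature on GloSensor-loaded HEK293 cells stably carrying hNpr1 and the pGS-40F cGMP biosensor. Stimulation uses hNppA at 0.1 nM final; luminescence is taken at baseline and 20 min post-agonist.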
SNCA expr inhib = SNCA gene expression inhibition; HEK-293 SNCA-luciferase knock-in, luminescence, 24 h; Potency, µM (doses to about 57.2 µM), inactives show at the highest dose activity change, negative = inhibition, actives largely listed as inhibitors; hit rate 0.17% among 140,000; AID 1671194;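 also: plate controls were DMSO cells for no effect and cell-free wells for full effect; nearly all actives have a fitted effect of over 45% in size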
Numbers without * were called inactive; i = inactive; ? = inconclusive; · = no result shown; ! = a repeat was not active; [ ] = remark or other dose. Unless noted, calls follow the shape of the dose curve; as a rule, active = well fitted curve in the direction sought with a large enough effect; inconclusive = small, poorly fitted or top-dose-only effect, or another doubt; inactive = no such curve, though single readings can be large; an effect the other way counts as inactive or inconclusive. Unless noted, % is scaled to controls: 0 for no effect and ±100 for the full control effect; potency is read from the fitted curve at half-maximal effect.

SMILES | HEK293 viab | FLuc inh | NIH3T3 tox | HEK cytotox | NPR1 antag | SNCA expr inhib
Cc1c(F)cccc1NC(=O)N1CCCC(c2noc(COc3ccccc3)n2)C1 (stereo unspecified) | -12%[12.5 µM] | 11µM* | ? | ? | -25% | 54%
Cc1cnc(CCNC(=O)NCC(C)C)n1C1CCCCCC1 | 10% | · | -32% | -3% | · | 14%
O=c1ncn(Cc2ccccc2)c2ccc(-c3ccsc3)nc12 | 2%[87.6 µM] | i | ? | i | -1%[70.6 µM] | 6%[87.6 µM]
CS(=O)(=O)N1CCOC[C@H](Oc2ccc(C(F)(F)F)cc2)C1 | 3%[87.6 µM] | i | -17%[138 µM] | ? | -18%[70.6 µM] | 18%[87.6 µM]
CN1C[C@@H](NS(=O)(=O)c2ccc(Cl)cc2)C[C@H]1c1nc(-c2ccc(F)cc2)no1 | -7% | 40µM* | ? | ? | -22% | 38%
COc1cccc(-c2noc(NCc3cccc(Cl)c3)n2)c1OC | -1% | i | ? | 79µM* | -5% | 37%
Cn1cnc2ccc(-c3ccncc3)nc2c1=O | 8%[87.6 µM] | i | 79µM* | ? | 3%[70.6 µM] | 9%[87.6 µM]
Cc1cccc(OCC(=O)c2ccc3c(c2)N(C(C)C(=O)NCC2CCCO2)C(=O)CO3)c1C (stereo unspecified) | 4% | i | -17% | ? | -3% | 1%
O=c1n(-c2ccncc2)nc2n1CCN(Cc1ccc(F)cc1)C2 | -9%[87.6 µM] | i | ? | ? | ? | 3%[87.6 µM]
COCCNC(=O)CCCN1C(=O)COc2ccc(C(=O)COc3ccc(C(C)(C)C)cc3)cc21 | ? | 14µM* | ? | ? | -16% | ?
Cc1cc2nc(CO[C@H]3CN(Cc4ccc(S(C)(=O)=O)cc4)C[C@H]3F)[nH]c2cc1C | 2%[87.6 µM] | 56µM* | -21%[174 µM] | ? | -19%[70.6 µM] | -18%[87.6 µM]
Cc1noc(C)c1-c1cc2c(cc(C)n2C)c(N2CCN(Cc3ccccc3)CC2)n1 | -3%[87.6 µM] | i | 45µM* | ? | 0%[70.6 µM] | 2%[87.6 µM]
COc1ccc(C(=O)Nc2ccc([C@H]3OCC(=O)N(Cc4ccc(F)cc4)[C@@H]3CO)cc2)cc1 | 6% | 45µM* | -12% | ? | -2% | -8%
COc1ccc(Nc2cc3c(cn2)NCCN(Cc2ccccc2)C3)cn1 | -3%[87.6 µM] | i | ? | ? | 0%[70.6 µM] | ?
Cc1ccc(S(=O)(=O)N[C@H]2C[C@@H](c3nc(C(C)C)no3)N(C)C2)cc1 | -2%[87.6 µM] | i | -18%[138 µM] | -2%[172 µM] | -1%[70.6 µM] | -28%[87.6 µM]
CC1=C[C@@H](CNC(=O)C(C)C)[C@H](C(C)C)C[C@H]1Cc1nc2ncccc2[nH]1 | ? | i | ? | -23%[172 µM] | -5%[70.6 µM] | 7%[87.6 µM]
COc1ccc(CC(=O)NC[C@@H]2CC[C@H]3C[C@@H]2C3(C)C)cc1 | -9%[87.6 µM] | i | ? | ? | 2%[70.6 µM] | 88%[87.6 µM]
CN(Cc1cccc2cnccc12)C(=O)COc1ccc(Cl)cc1Cl | -28% | i | ? | 45µM* | ? | 10%
O=c1cc(N2CCOCC2)oc2c(-c3ccc(F)c(Cl)c3)nccc12 | 1%[87.6 µM] | i | 18µM* | -12%[172 µM] | 4%[70.6 µM] | ?
COc1ccccc1C(=O)NC1CCN(Cc2cccc(-c3cccs3)c2)CC1 | 3%[12.5 µM] | · | 32µM*! | 22µM*! | · | ?
O=C(c1ccccc1Cl)N1CCC2(CC1)CCN(Cc1cccs1)c1ccccc1O2 | ? | i | ? | ? | 19% | -10%
CCn1nccc1C(=O)N1CC(c2nc(CCOCC3CC3)no2)C1 | -2% | i | ? | -19% | 0% | 1%
CC(=O)NC[C@@H]1C=C(C)[C@H](Cc2nc3ccccc3[nH]2)C[C@H]1C(C)C | -20%[87.6 µM] | i | ? | ? | -21%[70.6 µM] | -3%[87.6 µM]
